Assay [1] addresses ATP-dependent translocase ABCB1 (Homo sapiens) (UniProt P08183). Put plainly: MDR1 (ABCB1) efflux transporter inhibition, cell-based (AID 377; in the data active = fluorescence slope change above about 50%). The following applies: MDR1-expressing cells, fluorescent substrate accumulation slope; stronger effect = higher value; concentration not given here.
The nature of assay [2]: hESC survival regulators, cell-based (AID 493140; call rule not given here;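 also: cells exposed to compounds for four days before counting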). The conditions noted are these: human embryonic stem cell survival screen; stronger effect = higher value.
Assay [3] is described as follows: liver-stage malaria parasite growth inhibition, primary screen, cell-based, HepG2, luciferase luminescence, HepG2 viability (AID 624349).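 Also: 100% = mean of DMSO negative control wells on the same plate.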 The following applies: P. berghei liver stage in HepG2, luciferase luminescence, concentration not given here; parasite load remaining: stronger effect = lower value; viability: measured here: HepG2 viability without parasites.
Assay [4] has as its target 6-phosphogluconate dehydrogenase, decarboxylating (Homo sapiens) (UniProt P52209). The assay can be described thus: 6PGD enzyme inhibitors, primary screen, biochemical, human, recombinant enzyme, NADPH absorbance (AID 1159550;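 active = at least 20% inhibition of 6-phosphogluconate dehydrogenase activity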). The conditions noted are these: recombinant 6PGD, NADPH absorbance 341 nm; at 10 µM; stronger effect = higher value.
For assay [5], the system named is Aerobactin synthetase IucA (Klebsiella pneumoniae, hypervirulent). The assay can be described thus: IucA enzyme inhibition, biochemical, LOPAC library, absorbance readout (AID 1346212; call rule not given here;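 also: 100% = no compound wells and 0% = no enzyme wells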). The conditions noted are these: IucA enzyme assay, absorbance (OD) readout; stronger effect = lower value;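 tested at 8 µM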.
Assay [6] in a line: sensitizers of A549 cells to miR-34 induction, primary screen, imaging, A549 dox-inducible miR-34, nuclei and caspase counts (AID 1347080;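 active = compounds whose cell count with miR-34 switched on is under 0.7 times the count with it off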). The conditions noted are these: A549 miR-34 inducible, Hoechst nuclei count, 48 h.
Assay [7] is described as follows: survival rescue of mitochondrial mutant cells in low glucose, primary screen, MELAS cybrids, Rieske KO mouse fibroblasts, CellTiter-Glo (AID 1508586;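 active = mean z-score across replicates of 1.96 or higher in either the MELAS or the Rieske mutant cell line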;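 also: z relative to plate mean and SD of compound and empty wells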).
The target of assay [8] is NAD(+) hydrolase SARM1 (Homo sapiens) (UniProt Q6SZW1). The assay can be described thus: SARM1 TIR NADase inhibitors, cell lysate, NAD-Glo luminescence (AID 1508614;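 active = compound whose remaining NAD level is above about 45 nM, limit read from the data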;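 also: higher remaining NAD means stronger inhibition of SARM1 NADase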). The following applies: SAM-TIR HEK293T lysate NADase, at 1 µM, stronger effect = higher value.
Assay [9] concerns the target Mitogen-activated protein kinase 7 (Homo sapiens) (UniProt Q13164). Put plainly: ERK5 transactivation activators in reporter cells, primary screen, cell-based, HTS (AID 1508626;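 active = luciferase signal above three times the same-plate solvent-only control wells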;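 also: luciferase driven by Gal4-ERK5 fusion binding five Gal4 sites before minimal TATA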). The following applies: HeLa Gal4-ERK5 transactivation, 18 h, at 5 µM, stronger effect = higher value.
The nature of assay [10]: viability rescue of complex I mutant cybrids, primary screen, cell-based, galactose medium, ATP luminescence (AID 1645843;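 active = z-score of at least 1.8 in each of two replicates, scored against plate mean and spread of sample wells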;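 also: positive z means more ATP and so rescue of galactose-driven cybrid death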). The conditions noted are these: complex I mutant cybrid cells, 72 h, stronger effect = higher value.
For assay [11], the system named is Aerobactin synthetase IucA (Klebsiella pneumoniae hvKP1). The assay can be described thus: Biochemical IucA enzyme inhibition primary screen of the Spectrum library (AID 1346200; call rule not given here;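 also: 100% = wells without compound and 0% = wells lacking enzyme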). The conditions noted are these: malachite green pyrophosphate, A620, at 8 µM, stronger effect = lower value.
Where [12] appears, read: measured here: relative caspase fold change +Dox/-Dox.
Where [13] appears, read: measured here: total cells with miR-34 induction, stronger effect = lower value.
Setting [14] is: measured here: total cells without miR-34 induction.
Where [15] appears, read: MELAS cybrid survival, CellTiter-Glo 48 h, stronger effect = higher value.
Where [16] appears, read: Rieske KO mouse fibroblast survival, CellTiter-Glo 72 h.

Several values for one entry are separate records, joined by “and”; a condition that tells them apart may be missing. Equal entries are not always repeated. Inconclusive results are not listed. Activity calls are given as the source filed them. Rule as the data show it, unless noted: active = parasite load remaining mostly below about 12% (no sharp cut-off); inactive = mostly above about 10%.

For orientation: viability means a read-out of living cells in per cent, often relative to untreated cells. For orientation: inhibition means the drop in the measured response relative to a control, in per cent. What is called remaining activity is the signal under treatment as a percentage of the control signal.

Sequence of Mitogen-activated protein kinase 7 (Homo sapiens) (Q13164 whole entry, looked up, the tested form may be a part): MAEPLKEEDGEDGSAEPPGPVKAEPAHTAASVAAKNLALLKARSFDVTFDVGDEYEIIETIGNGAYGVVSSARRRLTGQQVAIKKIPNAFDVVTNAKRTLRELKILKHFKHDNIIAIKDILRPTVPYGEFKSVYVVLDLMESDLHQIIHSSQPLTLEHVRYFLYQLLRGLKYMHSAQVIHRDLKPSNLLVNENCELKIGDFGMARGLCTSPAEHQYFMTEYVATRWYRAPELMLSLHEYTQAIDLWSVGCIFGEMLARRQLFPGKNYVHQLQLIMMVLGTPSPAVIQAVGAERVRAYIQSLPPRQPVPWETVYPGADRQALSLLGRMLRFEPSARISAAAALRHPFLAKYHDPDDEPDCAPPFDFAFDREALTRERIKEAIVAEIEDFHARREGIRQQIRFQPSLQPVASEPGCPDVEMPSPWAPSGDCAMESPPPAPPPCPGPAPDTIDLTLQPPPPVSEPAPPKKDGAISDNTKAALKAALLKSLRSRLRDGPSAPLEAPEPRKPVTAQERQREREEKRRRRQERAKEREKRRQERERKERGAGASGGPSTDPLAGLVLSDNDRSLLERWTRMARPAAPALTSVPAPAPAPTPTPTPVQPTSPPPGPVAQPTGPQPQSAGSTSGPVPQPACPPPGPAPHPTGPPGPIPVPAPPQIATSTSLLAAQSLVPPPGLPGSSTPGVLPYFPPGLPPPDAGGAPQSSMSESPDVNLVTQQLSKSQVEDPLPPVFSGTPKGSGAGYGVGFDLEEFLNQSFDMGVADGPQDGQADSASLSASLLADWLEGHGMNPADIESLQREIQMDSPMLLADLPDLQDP
Sequence of 6-phosphogluconate dehydrogenase, decarboxylating (Homo sapiens) (P52209 whole entry, looked up): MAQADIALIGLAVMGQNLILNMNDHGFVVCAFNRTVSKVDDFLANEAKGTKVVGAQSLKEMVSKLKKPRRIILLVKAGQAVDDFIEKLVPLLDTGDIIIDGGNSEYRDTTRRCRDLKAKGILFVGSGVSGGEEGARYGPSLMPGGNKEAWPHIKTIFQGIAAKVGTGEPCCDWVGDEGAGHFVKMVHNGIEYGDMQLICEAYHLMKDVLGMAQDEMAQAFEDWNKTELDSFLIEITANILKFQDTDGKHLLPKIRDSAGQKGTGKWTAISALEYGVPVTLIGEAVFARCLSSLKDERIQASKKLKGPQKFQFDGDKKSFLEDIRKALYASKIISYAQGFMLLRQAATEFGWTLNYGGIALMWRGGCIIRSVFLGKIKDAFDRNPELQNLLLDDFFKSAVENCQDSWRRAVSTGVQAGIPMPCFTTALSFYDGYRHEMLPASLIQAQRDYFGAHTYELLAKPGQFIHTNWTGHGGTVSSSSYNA
Sequence of ATP-dependent translocase ABCB1 (Homo sapiens) (P08183 whole entry, looked up): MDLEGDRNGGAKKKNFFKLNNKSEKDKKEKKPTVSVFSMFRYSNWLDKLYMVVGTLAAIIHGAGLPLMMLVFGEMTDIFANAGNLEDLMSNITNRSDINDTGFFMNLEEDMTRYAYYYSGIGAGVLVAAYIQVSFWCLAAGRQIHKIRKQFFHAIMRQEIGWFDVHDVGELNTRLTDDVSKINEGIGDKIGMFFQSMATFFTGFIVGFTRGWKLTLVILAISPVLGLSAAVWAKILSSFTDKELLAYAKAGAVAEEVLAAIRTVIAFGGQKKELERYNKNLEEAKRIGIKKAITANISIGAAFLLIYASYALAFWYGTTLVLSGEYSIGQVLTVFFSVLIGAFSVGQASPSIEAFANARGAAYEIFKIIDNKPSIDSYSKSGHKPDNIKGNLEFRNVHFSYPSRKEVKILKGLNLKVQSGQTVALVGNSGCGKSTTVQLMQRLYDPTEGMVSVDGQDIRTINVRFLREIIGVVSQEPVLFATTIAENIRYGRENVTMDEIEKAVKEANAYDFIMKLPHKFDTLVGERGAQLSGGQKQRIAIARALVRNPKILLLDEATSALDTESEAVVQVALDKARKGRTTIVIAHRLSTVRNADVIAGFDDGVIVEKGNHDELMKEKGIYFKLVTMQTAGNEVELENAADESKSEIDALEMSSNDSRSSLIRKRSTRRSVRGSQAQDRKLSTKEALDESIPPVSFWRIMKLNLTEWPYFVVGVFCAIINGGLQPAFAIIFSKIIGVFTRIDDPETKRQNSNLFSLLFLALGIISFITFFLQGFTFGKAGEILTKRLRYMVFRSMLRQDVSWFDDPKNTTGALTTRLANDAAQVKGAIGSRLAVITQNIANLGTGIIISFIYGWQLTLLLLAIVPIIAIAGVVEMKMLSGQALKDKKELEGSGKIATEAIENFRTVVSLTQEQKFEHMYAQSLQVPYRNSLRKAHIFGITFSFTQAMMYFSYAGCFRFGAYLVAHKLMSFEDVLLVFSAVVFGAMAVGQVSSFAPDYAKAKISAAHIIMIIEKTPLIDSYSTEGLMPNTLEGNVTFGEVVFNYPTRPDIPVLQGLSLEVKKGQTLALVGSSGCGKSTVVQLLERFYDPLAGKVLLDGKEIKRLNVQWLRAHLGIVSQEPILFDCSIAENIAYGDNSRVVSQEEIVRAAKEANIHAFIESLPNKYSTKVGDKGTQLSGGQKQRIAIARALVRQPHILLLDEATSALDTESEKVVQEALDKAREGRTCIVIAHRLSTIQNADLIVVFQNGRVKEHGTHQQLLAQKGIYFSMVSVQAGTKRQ
Sequence of NAD(+) hydrolase SARM1 (Homo sapiens) (Q6SZW1 whole entry, looked up, the tested form may be a part): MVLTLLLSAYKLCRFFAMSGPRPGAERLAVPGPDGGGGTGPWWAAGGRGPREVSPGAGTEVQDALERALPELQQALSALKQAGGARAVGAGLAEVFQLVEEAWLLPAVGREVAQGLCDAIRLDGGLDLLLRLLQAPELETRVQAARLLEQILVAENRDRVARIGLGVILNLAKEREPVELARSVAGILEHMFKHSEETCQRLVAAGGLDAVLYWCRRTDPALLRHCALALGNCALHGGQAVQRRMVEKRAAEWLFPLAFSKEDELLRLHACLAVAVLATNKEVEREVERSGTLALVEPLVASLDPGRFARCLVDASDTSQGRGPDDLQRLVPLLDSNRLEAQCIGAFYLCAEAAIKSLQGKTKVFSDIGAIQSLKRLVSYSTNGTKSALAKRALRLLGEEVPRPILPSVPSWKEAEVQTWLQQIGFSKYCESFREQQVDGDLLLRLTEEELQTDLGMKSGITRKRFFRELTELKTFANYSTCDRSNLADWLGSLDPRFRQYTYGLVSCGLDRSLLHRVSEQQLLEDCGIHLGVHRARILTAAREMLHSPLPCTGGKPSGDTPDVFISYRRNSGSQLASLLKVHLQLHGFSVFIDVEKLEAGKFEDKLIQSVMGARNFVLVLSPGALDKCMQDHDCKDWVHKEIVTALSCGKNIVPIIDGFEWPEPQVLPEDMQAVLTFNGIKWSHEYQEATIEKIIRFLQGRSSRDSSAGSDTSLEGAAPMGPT

Take `Oc1ccc2c3c1O[C@H]1[C@@H](O)CC[C@@]4(O)[C@@H](C2)N(CC2CCC2)CC[C@]314`: the fluorescence slope change in [1] was 211% (active). The survival in [2] is 24.5 (inactive). Moreover, the parasite load remaining in assay [3] was 32.6% (inactive) and 106% (inactive) and 79.1% (inactive). Moreover, in assay [3], the viability is 52.8% and 85.6% and 172%. In addition, in [4], the inhibition was -20.2% (inactive). Moreover, the remaining activity in assay [5] was 118% (inactive). Also, the fold change in assay [6] (stronger effect = lower value) was 0.924 (inactive) and 0.934 (inactive); in [6] (setting [12]), 1.19 and 1.05. Further, the cell count in assay [6] (setting [13]) is 9080 and 10200; in assay [6] (setting [14]), 9820 and 11000. Also, the z-score in [7] (setting [15]) was 0.883 (inactive) and 0.331 (inactive); in assay [7] (setting [16]) it was 0.202 and -0.251; in [10], 0.78 (inactive). Also, in [8], the remaining NAD is 10 nM (inactive). Besides, the luciferase signal in [9] was 52 AU (inactive).

In the case of `NNCc1ccccc1`, in assay [3], the parasite load remaining is 106% (inactive) and the viability worked out at 91.4%. In assay [4], the inhibition is 9.93% (inactive). Moreover, the activity remaining in assay [11] was 105% (inactive).

As to `COc1c2c(c(CC=C(C)C)c3oc(=O)c(-c4ccc(O)cc4)c(O)c13)OC(C)(C)C=C2`, the inhibition in assay [4] is -5.17% (inactive). In assay [11], the activity remaining was 104% (inactive). In [9], the luciferase signal is 60 AU (inactive).

Take `C[C@]12CC[C@H](O)C[C@@H]1CC[C@@H]1[C@@H]2CC[C@]2(C)C(=O)CC[C@@H]12`: in assay [1], the fluorescence slope change is 99.1% (active). In assay [2], the survival is 10.7 (inactive). Moreover, the parasite load remaining in assay [3] is 91.7% (inactive) and 87.8% (inactive). Besides, the viability in assay [3] was 100% and 84.1%. The inhibition in assay [4] was 18.5% (inactive). Further, the fold change in assay [6] (stronger effect = lower value) was 0.944 (inactive); in [6] (setting [12]) it was 1.47. In addition, the cell count in assay [6] (setting [13]) stood at 7960; in assay [6] (setting [14]) it was 8440. Further, the z-score in assay [7] (setting [15]) was 0.265 (inactive); in [7] (setting [16]) it was 0.304. Moreover, the luciferase signal in [9] is 20 AU (inactive).

As for `C[C@]12CCC(=O)C=C1C=C[C@@H]1[C@@H]2CC[C@@]2(C)[C@H]1CC[C@@]2(O)CCC(=O)O`, the fluorescence slope change in assay [1] is 75% (active). Further, in assay [2], the survival was 19.2 (inactive). Besides, the parasite load remaining in assay [3] was 48.7% (inactive) and 84.2% (inactive). Moreover, the viability in [3] was 45.8% and 86.3%. Besides, in [4], the inhibition is -4.06% (inactive). Moreover, the fold change was 0.935 (inactive) in assay [6] (stronger effect = lower value) and 1.18 in [6] (setting [12]). The cell count in assay [6] (setting [13]) came to 8420; in [6] (setting [14]), 9010. The z-score was 0.754 (inactive) in assay [7] (setting [15]) and 0.299 in [7] (setting [16]).

Turning to `CC(C)(C)C(=O)C(Oc1ccc(Cl)cc1)n1cncn1` (stereo not drawn), in assay [4], the inhibition was 12.8% (inactive). For the same molecule, the activity remaining in assay [11] is 127% (inactive). For the same molecule, the luciferase signal in [9] was 44 AU (inactive).

`COc1ccc2c(c1)[C@]13CCCC[C@@H]1[C@H](C2)N(C)CC3`: in [4], the inhibition was 2.05% (inactive). Also, the fold change was 0.873 (inactive) and 0.843 (inactive) and 0.893 (inactive) in assay [6] (stronger effect = lower value); 2.02 and 0.727 and 1.27 in assay [6] (setting [12]). Besides, the cell count was 9020 and 10500 and 9760 in [6] (setting [13]); 10300 and 12400 and 10900 in assay [6] (setting [14]). Moreover, the z-score was 0.326 (inactive) and 0.234 (inactive) in [7] (setting [15]); 0.302 and -0.256 in [7] (setting [16]); -0.13 (inactive) in [10]. The remaining NAD in assay [8] is 10 nM (inactive). For the same molecule, the luciferase signal in assay [9] was 28 AU (inactive).

Values taken from PubChem BioAssay.
